An excerpt weighted towards active compounds, which were near 2% of everything screened.
Six1-Eya2 inh: Six1/Eya2 interaction inhibition | Q15475+O00167 | AlphaScreen GST-Six1/His-Eya2 binding, biochemical; active compounds read low | activity change, % (concentration not given with the values) | 0.56% of 360,000 active | AID 651725
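Homogeneous AlphaScreen proximity assay pairing GST-Six1 with His-tagged Eya2 (added as 5X mix: 250 nM and 500 nM) in 50 mM Tris pH 8.0, 300 mM NaCl, 1 mM TCEP. Glutathione donor and nickel acceptor beads; 1 h, 37 °C, dark.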
JMJD2E inh: blocks human JMJD2E demethylase activity; B2RXH2; JMJD2E catalytic domain, FDH-coupled NADH fluorescence (FDH is formaldehyde dehydrogenase); Potency, µM (doses to about 57.1 µM), for inactives: at the highest dose activity change, negative = inhibition, usual class: inhibitors; 1.6% of 230,000 active; active = well fitted inhibition curve with a large enough effect, not every such curve was filed as active; inconclusive = small, poorly fitted or top-dose-only effect, or another doubt; inactive = no such curve, though single readings can be large or run the other way;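 note: potency is the fitted concentration of half-maximal effect; 0% = wells with enzyme and -100% = buffer wells without enzyme; nearly all actives have a fitted effect of over 50% in size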
hERG WT inh: KCNH2 (human, wildtype) channel inhibition | Q12809 | activity change, % at 1.84 µM | U2OS, BacMam KCNH2, thallium flux FluxOr; active compounds read low | 0.37% of 340,000 active;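 active = maximum activity change below -70%; inconclusive = maximum activity change between -70% and -50%; inactive = maximum activity change above -50%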
Target sequence (Q12809 whole entry, looked up): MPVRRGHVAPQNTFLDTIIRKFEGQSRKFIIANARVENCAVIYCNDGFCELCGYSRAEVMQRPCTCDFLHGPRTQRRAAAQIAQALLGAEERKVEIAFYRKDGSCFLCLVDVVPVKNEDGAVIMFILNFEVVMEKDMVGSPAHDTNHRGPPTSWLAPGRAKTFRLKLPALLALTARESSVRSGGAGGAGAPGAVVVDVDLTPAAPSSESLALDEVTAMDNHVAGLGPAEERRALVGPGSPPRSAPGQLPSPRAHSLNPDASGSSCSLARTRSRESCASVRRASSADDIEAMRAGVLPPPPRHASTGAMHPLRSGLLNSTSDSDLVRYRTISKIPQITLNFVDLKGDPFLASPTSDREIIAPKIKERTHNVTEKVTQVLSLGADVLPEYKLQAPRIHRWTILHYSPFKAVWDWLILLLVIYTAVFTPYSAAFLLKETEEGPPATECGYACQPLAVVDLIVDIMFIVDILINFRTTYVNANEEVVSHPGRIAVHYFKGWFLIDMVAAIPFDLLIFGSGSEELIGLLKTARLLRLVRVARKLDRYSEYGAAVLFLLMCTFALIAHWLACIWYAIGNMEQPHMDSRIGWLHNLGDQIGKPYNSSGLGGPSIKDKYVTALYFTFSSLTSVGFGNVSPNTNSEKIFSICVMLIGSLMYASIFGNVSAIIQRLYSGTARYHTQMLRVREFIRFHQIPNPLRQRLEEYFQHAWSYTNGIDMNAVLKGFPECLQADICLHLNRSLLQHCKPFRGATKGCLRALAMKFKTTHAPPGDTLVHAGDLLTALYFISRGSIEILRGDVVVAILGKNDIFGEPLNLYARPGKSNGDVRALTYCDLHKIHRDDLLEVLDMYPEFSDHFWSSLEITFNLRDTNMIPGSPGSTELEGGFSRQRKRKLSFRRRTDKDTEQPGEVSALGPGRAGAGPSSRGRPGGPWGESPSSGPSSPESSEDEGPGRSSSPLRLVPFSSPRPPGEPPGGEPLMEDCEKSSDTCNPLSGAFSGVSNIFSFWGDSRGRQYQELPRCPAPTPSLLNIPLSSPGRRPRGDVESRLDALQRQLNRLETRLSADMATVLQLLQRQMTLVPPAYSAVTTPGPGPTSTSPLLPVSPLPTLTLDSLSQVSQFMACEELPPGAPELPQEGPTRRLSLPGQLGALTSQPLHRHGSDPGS
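U2OS cells were transduced with wild-type KCNH2 virus (2.03 x 10^8 / mL) for 4 h at room temperature, then cultured overnight at 37 C. Thallium flux was read with FluxOr dye. Rate constants were normalized to DMSO controls.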
KCNH2 3.1 inh: KCNH2 3.1 (human) potassium channel inhibition | U2OS KCNH2 3.1, thallium flux FluxOr; active compounds read low | activity change, % (tested at about 1.8 µM) | 0.95% of 340,000 active;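 active = maximum activity change below -70%; inconclusive = maximum activity change from -70% to -50%; inactive = maximum activity change above -50%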;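 note: thallium influx rate constant from kinetic fluorescence after stimulation buffer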
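Thallium flux via FluxOr fluorescence (Red40 quencher, 45 min loading) in U2OS cells virally expressing the KCNH2 3.1 isoform (1.77 x 10^8 /mL virus, overnight at 37 C). Rate constants from 2-min kinetic reads post-stimulation, normalised to positive and negative controls.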
CtBP-E1A inh: CtBP/E1A binding inhibition; AlphaScreen GST-E1A/His-CtBP binding, 1536-well; active compounds read low; AID 651724; activity change, % (no concentration beside the values); 0.49% of 340,000 active
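Protein mix (5X: 125 nM each GST-E1A, His-CtBP) was incubated with pinned compound 2 h at 37 deg C in dark, in 50 mM Tris pH 8.0 buffer with 300 mM NaCl. Glutathione donor and nickel acceptor beads followed; AlphaScreen signal read after 1 h.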
* = called active by the depositor; ? = inconclusive; nt = no result given; ! = not active in a repeat. Cut-off read from the data, not from the text of the source, unless noted: active = activity change below about -65%; inconclusive = mostly about -30% to -63%; inactive = weaker than that. Unless noted, % is set by controls: 0 for no effect and ±100 for the full control effect.

SMILES | Six1-Eya2 inh | JMJD2E inh | hERG WT inh | KCNH2 3.1 inh | CtBP-E1A inh
CN(C)c1ccc(C(c2ccc(N(C)C)cc2)c2ccc([N+](=O)[O-])cc2)cc1 | -83* | -6% | 8 | -8 | ?
COc1cc(C(=O)NCc2nc(C)cs2)ccc1OC1CCN(C(C)=O)CC1 | 1 | nt | -2 | -76* | 10
OC(c1ccc(Cl)c(F)c1)c1ncc(-c2ccc(Cl)cc2)[nH]1 (stereo not given) | -16 | nt | nt | nt | -28
COC(=O)c1sc(S(=O)(=O)N2CCC(C)CC2)c(C(=O)OC)c1C | 8 | -1% | -3 | 1 | 9
Cc1cc(C)nc(SCc2ccc(C(=O)NN=C3C4CC5CC(C4)CC3C5)cc2)n1 | 4 | 11% | 2 | 9 | 0
O=C(COC(=O)/C=C/c1ccc([N+](=O)[O-])cc1)NCc1ccccc1 | 8 | 1% | 1 | -8 | 0
COCCN(CC1CCCN(C2Cc3ccccc3C2)C1)C(=O)CCC(N)=O (stereo not given) | 2 | nt | -43 | -127* | -8
COc1cc(CN2CCN(Cc3ccc(C)cc3)C(CCO)C2)ccc1O (stereo not given) | -1 | 5% | 9 | 4 | 12
O=C(Nc1ccc(Cl)cc1)[C@@H]1[C@@H]2C(=O)N(c3ccc(Cl)cc3)C(=O)[C@@H]2[C@H]2C=CC=NN21 | -21 | -21% | 8 | -114* | -8
O=c1ccc(N=Nc2ccccc2)ccc1O | ? | 5.6µM* | -18 | 9 | ?
Cc1ccc(NC(=O)CN2C(=O)N/C(=C/c3ccc(C)o3)C2=O)cc1 | 8 | ? | 0 | -6 | 5
Cc1ccc(-c2nn(-c3ccccc3)cc2/C=C2\SC(=S)N(CC(=O)O)C2=O)cc1 | -1 | 8% | -20 | -1 | nt
CCOC(=O)c1ccc(NC(=S)N(CCN2CCCCCC2)Cc2ccco2)cc1 | -17 | 2% | 15 | -90* | -13
CCOC(=O)c1nnn(CC(=O)N2N=C(c3ccc(Cl)cc3)CC2c2ccc(OC)cc2)c1C(=O)OCC (stereo not given) | -13 | 32µM* | -76* | ? | 0
O=[N+]([O-])c1cc(Br)c(OCc2nnc(-c3ccccc3)o2)c(Br)c1 | -7 | 1% | -2 | -34 | nt
O=C(Oc1ccc(Cl)c2cccnc12)c1ccco1 | -88* | 7% | -7 | 2 | -83*
CC(C(=O)Nc1cc(C(F)(F)F)ccc1N1CCOCC1)N1C(=O)C2CCCCC2C1=O (stereo not given) | 0 | nt | -2 | -8 | 2
COc1cccc(/C=N\NC(=O)c2ccc(Cn3cc(Br)c([N+](=O)[O-])n3)o2)c1O | ? | -2% | 7 | -2 | -74*
Oc1ccc(/C=C/c2ccc3cccc(O)c3n2)cc1Br | -4 | nt | 3 | 11 | -9
COc1ccc(OC)c(NC(=O)c2cccc(Cn3cc(Br)c([N+](=O)[O-])n3)c2)c1 | -21 | -5% | 2 | -19 | -26
COC(=O)c1sccc1NC(=O)CSc1ccc(Cl)cc1 | 25 | 3% | 0 | -15 | 16
Cn1nc(-c2ccccn2)nc2c(=O)n(C)c(=O)nc1-2 | -28 | 7.1µM* | 0 | 1 | ?
O=C(NCc1ccco1)C1CCN(c2nc3ccccc3n2Cc2ccccc2F)CC1 | -18 | 1% | ? | -105* | -6
COc1cc(OC)c2c(C)cc(=O)oc2c1C(CCN1CCN(c2ccccc2)CC1)c1ccc2c(c1)OCO2 (stereo not given) | ? | ? | -92* | -103* | ?
CCCCN1CCc2c(c3ccccc3n2Cc2ccccc2)C1 | ? | nt | ? | -94* | nt
SMILES | Six1-Eya2 inh | JMJD2E inh | hERG WT inh | KCNH2 3.1 inh | CtBP-E1A inh
Cc1ccc(/C(O)=C2\C(=O)C(=O)N(CC(C)O)C2c2ccc(N(C)C)cc2)cc1 (stereo not given) | -3 | -16% | -123* | -5 | 4
CC(C)CCC(CCNCc1ccccn1)c1ccc2c(c1)OCO2 (stereo not given) | 0 | nt | ? | -95* | nt
CCC1=NNc2cccc3c(OC)ccc1c23 | nt | 5µM* | nt | nt | nt
O=C(Cn1c(=O)oc2cc(S(=O)(=O)N3CCCCC3)ccc21)N1CCCCC1 | 7 | nt | -22 | -106* | nt
Oc1c(Cl)cc(Cl)cc1CNc1nccs1 | -65* | nt | -2 | -4 | -83*
CCOc1ccc2[nH]c(C(=O)N/N=C/c3ccc(OC)cc3)cc2c1 | -17 | nt | -8 | -3 | -6
COc1ccc(C(=O)NC(=O)Nc2cc(C)ccn2)cc1 | 6 | ? | 4 | 15 | 7
C=C1CCN([C@@H](CC(C)C)C(=O)NCCC(C)C)S(=O)(=O)c2ccccc21 | 1 | nt | -2 | -75* | 0
COc1ccc(N2CCN(C(C)C(=O)N3CCc4ccccc43)CC2)cc1 (stereo not given) | -18 | nt | 4 | -5 | 3
COc1ccc2c(c1)[C@@]1(C)CCC[C@](C)(CO)C1CC2 (stereo not given in full) | nt | 3% | nt | nt | nt
O=C(CCNNC(=O)c1ccncc1)NCc1ccccc1 | 6 | 8.9µM*! | -11 | -8 | -5
Cc1ccc(C(=O)N/C(=C\c2ccc(Cl)cc2)C(=O)NCCCN2CCOCC2)cc1 | 8 | 7% | -141* | -103* | 7
COc1ccc(CCN(C)Cc2c(O)ccc3cc(Br)ccc23)cc1OC | -8 | nt | 0 | -17 | -5
O=C(CSc1ccc(-c2ccccn2)nn1)NCc1ccc(F)cc1 | -81* | -8% | 6 | 1 | -66*
COc1cc(C(C)=O)ccc1OCCCN1CCC(Cc2ccccc2)CC1 | -6 | nt | 13 | ? | -1
COc1ccc(C(=O)N2CCN(c3ccc(NC(=O)c4cccs4)cc3)CC2)cc1 | 3 | nt | 12 | -92* | -2
CC1(C)CO[C@H](CC(=O)O)CN1 | nt | 1% | nt | nt | nt
COc1ccc(/C=N/Nc2nc(NCc3ccco3)nc(Nc3ccc(OC)cc3)n2)cc1 | 0 | ? | -4 | -93* | 4
CCCN(CCC)CC(O)COc1ccc([N+](=O)[O-])cc1 (stereo not given) | 2 | -4% | -75* | ? | 3
Cc1ccc(-c2cc(C(=O)Nc3cc(C)on3)no2)cc1 | -19 | 1% | 2 | 23 | nt
CCN(CC)c1ccc(/C=N/N2CCN(Cc3ccccc3Cl)CC2)cc1 | -74* | nt | -6 | -24 | -27
CCCCN(C(=O)c1ccc(-c2ccc(Cl)cc2)o1)c1c(N)n(CCCC)c(=O)[nH]c1=O | 8 | nt | -202* | 4 | nt
Cc1ccccc1/C=N/NC(=O)Cn1cnc([N+](=O)[O-])n1 | 0 | -2% | -2 | 5 | 1
